Compound activity (PubChem BioAssay)
Bst PK mod = modulators of Bacillus stearothermophilus pyruvate kinase | Potency, µM | purified pyruvate kinase, luminescence ATP production; ribose 5-phosphate activator present at AC10 | AID 361 | hit rate 1.2% among 51,000; in the data active means potency below about 11 µM; inconclusive means mostly about 12 µM to 25 µM;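 the screen sought inhibitors and activators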;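 further: scaled between full activation by ribose 5 phosphate and full inhibition by luteolin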
GBA activity = human lysosomal glucosylceramidase modulation; P04062; hit rate 1.1% among 48,000; purified enzyme, resorufin glucoside fluorescence (screen aimed at inhibitors), 20 min; Potency, µM; AID 360; in the data active means potency below about 15 µM; inconclusive means mostly about 16 µM to 33 µM;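 further: the screen sought inhibitors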
Target sequence (P04062 whole entry, looked up): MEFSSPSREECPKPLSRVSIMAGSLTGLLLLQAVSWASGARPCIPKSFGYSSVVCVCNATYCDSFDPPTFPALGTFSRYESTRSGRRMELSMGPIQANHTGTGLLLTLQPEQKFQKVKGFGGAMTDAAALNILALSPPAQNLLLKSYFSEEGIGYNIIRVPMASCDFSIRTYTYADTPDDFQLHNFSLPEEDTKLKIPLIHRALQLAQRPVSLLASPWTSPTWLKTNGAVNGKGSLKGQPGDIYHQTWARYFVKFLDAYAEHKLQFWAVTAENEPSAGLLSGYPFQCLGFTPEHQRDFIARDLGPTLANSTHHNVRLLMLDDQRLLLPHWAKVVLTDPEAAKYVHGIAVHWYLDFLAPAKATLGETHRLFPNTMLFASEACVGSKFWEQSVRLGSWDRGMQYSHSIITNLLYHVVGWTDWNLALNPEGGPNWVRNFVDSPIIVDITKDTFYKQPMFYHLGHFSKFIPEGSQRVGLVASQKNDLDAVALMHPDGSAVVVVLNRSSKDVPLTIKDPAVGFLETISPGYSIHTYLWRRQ
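Compounds titrated against 0.2 nM normal enzyme, 30 uM resorufin beta-D-glucopyranoside substrate, citrate/phosphate buffer with taurocholate and tween-20, pH 5.9. Reaction ran 20 min at room temperature; fluorescence (Ex 548/Em 600) gave AC50.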
An asterisk follows results filed as active; i = inactive; ? = inconclusive; nt = no result given. Hits are enriched below; roughly 2.3% of the tested compounds scored in any of these assays. Potency means the concentration at half of the fitted maximal effect.

SMILES | Bst PK mod | GBA activity
Cc1ccc2nc(NC(=O)c3cccs3)sc2c1 | 4.2* | >77
O=C(Nc1cccnc1)C1CCCN1S(=O)(=O)c1ccc(Cl)c(Cl)c1 (stereo not given) | 4.7* | nt
Cn1c(/N=C/c2c[nH]c3ccccc23)nc2ccccc21 | 0.3* | ?
O=C(Nc1ccccc1C(F)(F)F)c1cc(S(=O)(=O)N2CCOCC2)ccc1F | >57 | >77
CC(NC(=O)Cc1cccs1)C(c1cccs1)N1CCOCC1 (stereo not given) | >57 | >77
Cc1ccc2nc(-c3cccnc3)oc2c1 | i | >77
O=c1c2c([nH]c3ccc(Br)cc13)CCCC2 | nt | i
O=C(Nc1nc2c(s1)CCCC2)c1cccs1 | 9.7* | >77
CS(=O)(=O)c1sc2nc(-c3cccs3)cc(-c3ccccc3)c2c1N | >57 | >77
Cc1csc(/C(=N\O)c2csc(C)n2)n1 | >57 | >77
O=C(Cn1nnc(-c2ccccc2F)n1)Nc1ccc(C(=O)N2CCOCC2)cc1 | >57 | >77
c1ccc(-c2nc3ccccc3c3nncn23)cc1 | nt | >77
CCOc1ccc2nc(NC(=O)CSc3nnc(-c4ccncc4)n3CC3CCCO3)sc2c1 (stereo not given) | 4.7* | >77
N/C(CCN1CCCCC1)=N/O | >26 | nt
O=C(Nc1nccs1)C1CCCN1S(=O)(=O)c1ccc(Cl)cc1 (stereo not given) | 10* | >77
Cc1ccc(-c2nc3c(=O)n(C)c4ccccc4c3o2)cc1 | 0.17* | >77
Cc1nnc(NC(=O)c2ccccc2Br)s1 | >57 | 3.9*
COc1ccc(C(=O)Nc2nc3ccccc3[nH]2)cc1OC | i | >77
Cc1nnc(NC(=O)CCSc2ccccc2)s1 | >57 | >77
S=c1[nH]nc(COc2ccc(Cl)cc2)o1 | 3.9* | >77
CN(C)c1oc(-c2ccc(OCc3ccc(Cl)cc3)cc2)nc1C#N | 0.25* | >77
Cc1ccc(C(=O)NCc2nnc(SCC(=O)Nc3sc4c(c3C#N)CCCC4)n2C)cc1 | >57 | >77
CCC(C)NC(=O)c1ccccc1NS(=O)(=O)c1ccc(OC)c(OC)c1 (stereo not given) | >57 | ?
COc1cccc(C=Nc2cc(C)on2)c1O | nt | >77
COCCn1c(C)c(C(=O)O)sc1=S | >57 | >77
SMILES | Bst PK mod | GBA activity
c1cc(-c2nc3cc(Oc4ccc5oc(-c6ccncc6)nc5c4)ccc3o2)ccn1 | >57 | >77
O=C(Cn1c(=O)[nH]n(-c2ccccc2)c1=O)N1CCCc2ccccc21 | >57 | 9*
Cc1noc(C)c1CSCC(=O)OCc1nc2ccccc2c(=O)n1CC#N | >57 | >77
COc1ccc(C2=CC(c3c(C)nn(-c4ccccc4)c3Cl)n3nnnc3N2)cc1OC (stereo not given) | >57 | >77
O=C(c1ccc2c3c(cccc13)CC2)N1CCN(c2ncccn2)CC1 | 6* | >77
O=C(Cn1cnc2c(cnn2-c2ccccc2)c1=O)N1CCCc2ccccc21 | >57 | >77
NC(=O)CSc1nc2sc3c(c2c2ncnn12)CCCC3 | 1.3* | >77
CCn1c(CSc2nnc(-c3ccc4c(c3)OCO4)o2)nc2cc(S(=O)(=O)N(C)C)ccc21 | >57 | >77
COc1ccc(C2CC(C(F)(F)F)n3nc(CO)c(Cl)c3N2)cc1OC (stereo not given) | >57 | 5.9*
Cc1nccn1-c1cc(C(C)C)c(C#N)c2nc3ccccc3n12 | >26 | nt
Cc1nnc(NC(=O)C2CCCN(S(=O)(=O)Cc3ccccc3)C2)s1 (stereo not given) | >57 | ?
Cc1nn2cc(-c3ccccc3)nc2s1 | ? | >77
CCOc1cc(S(=O)(=O)NCC2OCCc3ccccc32)c(OCC)cc1-n1cnnn1 (stereo not given) | >57 | >77
COC(=O)c1ccc(C(=O)OC)c(NC(=O)c2oc(C)nc2C)c1 | >57 | >77
Cc1ccccc1COc1ccc(/C(O)=C2/C(=O)C(=O)N(CCCn3ccnc3)C2c2ccco2)cc1 (stereo not given) | >11 | nt
C=CCn1cnc2c(c1=O)c1nc3ccccc3nc1n2-c1ccc(Cl)cc1 | >26 | nt
NS(=O)(=O)c1ccc(CCNC(=O)COC(=O)C2CCCN2C(=O)c2cccs2)cc1 (stereo not given) | >57 | >77
O=C(c1cc2ccccc2o1)c1cccs1 | ? | >77
O=C(CSc1nnnn1-c1cccc2c1CCCC2)N1CCOCC1 | 11* | nt
O=C(O)Cn1nnnc1SCC(=O)Nc1ccc(OC(F)(F)F)cc1 | nt | >77
Cc1cc2nnc(SCC(=O)NCc3ccco3)n2c2ccccc12 | nt | >77
COCCN1Cc2cccc(C(=O)Nc3ccc(S(=O)(=O)N4CCCCC4)cc3)c2C1=O | >57 | 15*
O=C1CN(C(=O)c2ccco2)C(c2ccc(F)cc2)c2cc(Cl)ccc2N1 (stereo not given) | >57 | >77
O=C1c2oc3ccccc3c(=O)c2C(c2ccc(Cl)cc2)N1c1ncccn1 (stereo not given) | >57 | >77
Cc1ccc(N(CC(=O)Nc2ccc3c(c2)OCCO3)S(=O)(=O)c2c(C)noc2C)cc1 | >57 | ?
